Experimental data taken from PubChem BioAssay AID526 (National Center for Advancing Translational Sciences (NCATS), 2006).
Screen size: about 67,000 compounds; fewer than 10 were called active. Calls follow the shape of the dose curve; as a rule, active = well fitted activation curve with a large enough effect (not every such curve was filed as active); inconclusive = small, poorly fitted or top-dose-only effect, or another doubt; inactive = no such curve, though single readings can be large or run the other way. The list is a sample of the results.

Assay: Ubiquitin-GFP Assay
Details: Ubiquitin-GFP reporter cells, proteasome inhibition, GFP fluorescence, untreated = 0%, 10 µM MG-132 = 100%; series mostly up to 45.9 µM
Text: NIH Chemical Genomics Center [NCGC]
NIH Molecular Libraries Screening Centers Network [MLSCN]
The ubiquitin-proteasome pathway is present within all eukaryotic cells and plays roles in normal cellular functions and disease-related dysfunction. Proteins are tagged with a poly-ubiquitin chain that targets them for the proteasome, a multimeric protease, that degrades the protein into peptides and free ubiquitin. The proteasome has a key role in regulating cell cycle and growth and is known to control the levels of cyclins and CDK inhibitors as well as tumor suppressor proteins. Additionally, the activation of NF- B is controlled by ubiquitin-labeling and degradation of the inhibitory protein I B . […] With this in mind, proteasome inhibitors such as MG-132 and PS-341 have been used to inhibit tumor cell growth.
A cellular assay for ubiquitin-proteasome function was used to find chemical probes of this pathway. The assay used an ubiquitin-GFP construct expressed in U2OS cells (BioImage). Under basal conditions little GFP can be detected as it is degraded by the proteasome. However, treatment of the cells with a proteasome inhibitor such as MG-132 results in a rise in GFP levels that can be detected in as little as four hours. We used the Acumen-Explorer laser plate cytometer having a 488 nm laser as an excitation light source to detect the GFP. Compounds were screened in 1536-well plates using qHTS with a concentration-titration series range that varied from 46 uM to 2.9 nM.
NCGC Assay Protocol Summary:
Cells (U20S ps 2042) expressing ubiquitin (G76V-GFP) were maintained in DMEM with Glutamax-1 and high glucose, 10% FBS, 1% (v/v) penicillin-streptomycin, 0.5 mg/mL Geneticin (G418). The cells were seeded in 1536-well plates using a solenoid-based dispenser at 700 cells/5ul in DMEM medium with Glutamax-1 and high glucose containing 0.5% FBS, w/o phenol red, 25 mM HEPES. The plates were incubated at 37 °C/5% CO2 overnight. Then 23 nl of MG-132 in DMSO was added to the control wells at a final concentration of 10 uM. Next, 23 nL of library compounds in DMSO were added to the sample wells. The plates were incubated for 4 hrs at 37 °C/5% CO2. Following this incubation the plates were read on the Acumen using a cell object definition of 15 to 100 um in width and depth and a window of Total Intensity of between 77,200 and 2,720,000 FLU to enumerate GFP-expressing cells.
The %Activity was determined from the basal and MG-132 treated control wells. %Activity was determined by normalizing to the difference in signal between basal cells (0% Activity) and cells incubated with 10 uM of the proteasome inhibitor MG-132 (100% Activity). Concentration-response curves were fitted to the signals arising from the GFP fluorescence.
Assay Protocol Summary Table
Sequence Parameter Value Description
2. Time O/N 37C incubation
4. Compound 23 nL Libraries (46 uM to 2.9 nM)
5. Time 4 hr 37C incubation
6. Detector Acumen Total Intensity, GFP fluorescence (488 ex/515 em)
Keywords: NIH Roadmap, MLSCN, MLI, MLSMR, BioImage, proteasome, ubiquitin-GFP, qHTS, NCGC

Activation (GFP accumulation), inactive:
Cc1ccccc1NC(=O)c1cnn(-c2ccccc2)c1NC(=O)c1ccco1, c1ccc(CSCCc2ccncc2)cc1 0.403% [at 9.17 µM], CCOC(=O)c1cc2cc(C)ccc2[nH]1, Cn1c(=O)cc(OCCCC(=O)N2CCN(c3ccccn3)CC2)c2ccccc21, COc1ccccc1-n1c(CNC(=O)c2ccccc2)nnc1SCC(=O)Nc1nnc(C)s1, COc1ccccc1-c1nc(NCCNC(C)=O)c2ccccc2n1, CCc1ccc(-c2nnn(Cc3nc4ccccc4s3)n2)cc1, CC(=O)OCC(=O)[C@@]1(O)CC[C@@H]2[C@H]3CCC4=CC(=O)C=C[C@]4(C)[C@]3(F)[C@@H](O)C[C@@]21C, CCC(=O)N1c2ccc(S(=O)(=O)CCC(=O)N3CCN(c4ccccc4)CC3)cc2CC1C (centres undefined), CN(C)c1nc2n(c(=O)n1)CCO2, c1ccc(CCN2CCN=C2Cc2ccccc2)cc1 -3.08% [at 9.17 µM], COc1ccccc1N1CCN(C(=O)c2cc(-c3ccc(Cl)c(Cl)c3)on2)CC1, Cc1nc(NC(=O)CCC(=O)O)sc1C(=O)N(C)C, CN1CCN(CCCNC(=O)c2cc3c(=O)oc4ccccc4c3s2)CC1, COc1ccc(CC(=O)Nc2nc3n(n2)C(c2ccccc2)CC(=O)N3)cc1OC (centres undefined), COc1c(C)c2c(c(O)c1C/C=C(\C)CCC(=O)O)C(=O)OC2, CN(C)CCSS(=O)(=O)O 9.1% [at 9.17 µM], CCCn1c(C)nc2c(NCCCCN(CC)CC)nc(C)nc21, CCOC(=O)N1CCN(C(=O)Cc2ccc(-n3c(=S)[nH]c4ccccc4c3=O)cc2)CC1, CCN(CC)CCCCn1c(-c2ccccc2)nc2c(N3CCOCC3)nc(C)nc21, CCN(Cc1ccncc1)C(=O)c1cccc(S(=O)(=O)N2CCOCC2)c1, CN(C)CC/C=C1\c2ccccc2CSc2ccccc21, CC[C@@H]1Cc2cc(O)ccc2C2=C1c1ccc(O)cc1C[C@H]2CC, COc1ccc(C(=O)n2nc(-c3ccc(C)cc3)nc2N)cc1OC, O=C(C1CCC1)N1CCc2cc(S(=O)(=O)NCc3cccnc3)ccc21, CC(C)CNC(=O)c1cc(-c2ccc(Br)cc2)on1, CCn1c(CNC(=O)c2ccc(OC)c(OC)c2)nnc1SCC(=O)Nc1ccccc1, COCCNC(=O)c1snc2ccc(Cl)cc12, O=C(c1cc(C(F)(F)F)cc(C(F)(F)F)c1)N1CCC[C@@]2(CCN(c3ccccn3)C2)C1
